According to PubChem BioAssay:
Calls of active or inactive are those of the source. Unless noted, how the calls were made is not given here.

Legend:
[1] = compounds altering circadian rhythm period length – cell-based, LOPAC library, luminescence reporter (AID 2774); conditions: circadian reporter cells, at 7 µM, actives lie on both sides;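 further: values are relative to mean of DMSO wells on each plate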
[2] = system: Hepatitis C virus NS3 helicase; test: blockers of NS3h binding to ssDNA – biochemical, fluorescence polarization, LOPAC1280 library, primary screen (AID 687035; in the data active means inhibition above about 37%); conditions: Purified HCV NS3 helicase, Cy5-dT15 ssDNA binding fluorescence polarization; stronger effect = higher value; concentration not given here
[3] = compounds altering Cy5-DNA-NS3h complex signal – biochemical, LOPAC1280, artefact control for HCV NS3 helicase inhibitor project (AID 687037); conditions: Cy5-DNA-NS3h complex fluorescence interference counterscreen
[4] = growth inhibition, single agents and combos, LFS_MB_1R, cell-based, cisplatin or BGB combos, synergistic combos for chromothripsis tumors (AID 1671452; in the data active means inhibition above about 80%;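 further: cells exposed for 96 hours before readout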); conditions: LFS_MB_1R medulloblastoma cells, stronger effect = higher value
[5] = growth inhibition, single agents and combos, CRL2098, cell-based, BGB or cisplatin IC20 combos, synergistic combos for chromothripsis tumors (AID 1671454; in the data active means inhibition above about 80%;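 further: cells exposed for 96 h before readout; 0% = vehicle DMSO and 100% = killing by high DMSO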); conditions: CRL2098 osteosarcoma cells, drug combinations, stronger effect = higher value
[6] = growth inhibition, single agents and combos, HD-MB03, cell-based, BGB or cisplatin IC20 combos, synergistic combos for chromothripsis tumors (AID 1671455; in the data active means inhibition above about 83%;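 further: 0% = vehicle DMSO and 100% = high DMSO as cytotoxic control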); conditions: HD-MB03 medulloblastoma cells, stronger effect = higher value
[7] = growth inhibition, single agents and combos, UWB1.289, cell-based, BGB or cisplatin combos, synergistic combos for chromothripsis tumors (AID 1671456; in the data active means inhibition above about 80%;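 further: cells exposed to compound for four days; 0% = vehicle DMSO and 100% = killing by high DMSO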); conditions: UWB1.289 ovarian carcinoma cells, stronger effect = higher value
[8] = growth inhibition, single agents and combos, LFS_MB_2R, cell-based, cisplatin combos, synergistic combos for chromothripsis tumors (AID 1671457; in the data active means inhibition above about 80%;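 further: cells exposed to compound for four days before readout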); conditions: LFS_MB_2R medulloblastoma cells, stronger effect = higher value
[9] = growth inhibition, MDA-MB-436, cell-based, BGB or cisplatin combos, synergistic combos for chromothripsis tumors (AID 1671458); conditions: MDA-MB-436 breast carcinoma growth inhibition, drug combinations, stronger effect = higher value;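 further: cells exposed for 96 hours; 0% = vehicle DMSO and 100% = killing by high DMSO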
[10] = UWB1.289_BRCA1 ovarian cancer growth, cell-based, BGB or cisplatin combinations (AID 1671459; in the data active means inhibition above about 80%); conditions: UWB1.289 BRCA1 ovarian carcinoma, drug combinations, stronger effect = higher value
[11] = drug combination toxicity in non-malignant astrocytes – cell-based, BGB or cisplatin IC20 combos, cytotoxicity control for chromothriptic childhood tumor combination screen (AID 1671460; in the data active means inhibition above about 80%;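 further: cells exposed to compounds for 96 hours before viability readout; 0% = vehicle and 100% = killing control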); conditions: Human astrocytes, viability inhibition, drug combinations, at 0.5 µM, stronger effect = higher value
[12] = BT084 cell growth, single and combined drugs, ICGC_MB145, cisplatin and BGB IC40 combos (AID 1671461; in the data active means inhibition above about 80%;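 further: cells exposed to drugs for 96 hours; 0% = vehicle DMSO and 100% = high DMSO full killing control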); conditions: BT084 medulloblastoma cells, drug combinations, stronger effect = higher value
[13] = RCMB18 cell growth, single agent and combined, cisplatin and BGB IC40 combos (AID 1671462; in the data active means inhibition above about 80%;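 further: cells exposed to compound for four days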); conditions: RCMB18 medulloblastoma cells, stronger effect = higher value
[14] = CRL1545 cell growth, single agent and combined, cisplatin and BGB IC20 combos (AID 1671464; in the data active means inhibition above about 80%;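 further: cells exposed to compound for 96 hours before readout; 0% = vehicle DMSO and 100% = high DMSO killing control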); conditions: CRL1545 osteosarcoma cells, stronger effect = higher value
[15] = compounds altering viability of human ES cells (AID 493140); conditions: human embryonic stem cell survival screen; stronger effect = higher value;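 further: cells exposed to compounds for four days before counting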
[16] = liver-stage malaria parasite load reduction – cell-based, known kinase inhibitor set, luminescence, hepatoma host viability (AID 624392); conditions: Plasmodium liver stage in hepatoma cells, luciferase luminescence, concentration not given here; liver cell % of control: measured here: host liver cell viability; parasite % of control: stronger effect = lower value;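 further: infected cells incubated roughly two days before readout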
[17] = blockers of cellular phospholipid synthesis – cell-based, LOPAC library, screen 4, primary screen (AID 1347384); conditions: animal cells, phospholipid biosynthesis inhibition screen; at 10 µM
[18] = measured here: combination with cisplatin, at 0.5 µM
[19] = measured here: combination with cisplatin, at 5 µM

Q: For `N#C/C(=C\c1ccc(O)c(O)c1)C(=O)NCCCc1ccccc1`, which period change [1] is on record?
A: Its period change is 0.005 h (inactive).

Q: What about the inhibition [2] of the same compound?
A: The inhibition was -2% (inactive).

Q: And the fluorescence ratio (interference) [3]?
A: Its fluorescence ratio (interference) is 1 (inactive).

Q: Which period change [1] does the source give for `CC(C)C1C2CCC(C2)C1N` (stereo not drawn) here?
A: Its period change is -0.025 h (inactive).

Q: For `NS(=O)(=O)c1cccc2c1c([N+](=O)[O-])cc1nc(O)c(O)nc12`, which period change [1] is on record?
A: Its period change is 0.35 h (inactive).

Q: What about the inhibition [2] of the same compound?
A: The inhibition was -6% (inactive).

Q: What about the fluorescence ratio (interference) [3] of the same compound?
A: The fluorescence ratio (interference) was 1 (inactive).

Q: For `O=c1cc(N2CCOCC2)oc2c1ccc1ccccc12`, which inhibition ([4]; at 0.5 µM) is on record?
A: Its inhibition is -3.28% (inactive).

Q: What about the inhibition ([4]; measured here: combination with BGB IC40, at 0.05 µM) of the same compound?
A: Its inhibition is -8.81%.

Q: What about the inhibition [4, 18] of the same compound?
A: The inhibition was -5.09%.

Q: What about the inhibition [4, 19] of the same compound?
A: Its inhibition is 16.4%.

Q: And the inhibition ([5]; at 0.5 µM)?
A: The inhibition was -13.1% (inactive).

Q: What about the inhibition ([5]; measured here: combination with BGB at IC20, at 0.5 µM) of the same compound?
A: Its inhibition is -40.8%.

Q: What about the inhibition ([5]; measured here: combination with cisplatin at IC20, at 0.5 µM) of the same compound?
A: The inhibition was 19.4%.

Q: And the inhibition ([6]; at 0.5 µM)?
A: The inhibition was 3.57% (inactive).

Q: What about the inhibition ([6]; measured here: combo with BGB at IC20, at 0.5 µM) of the same compound?
A: The inhibition was 4.4%.

Q: And the inhibition ([6]; measured here: combo with cisplatin at IC20, at 0.5 µM)?
A: Its inhibition is -1.01%.

Q: And the inhibition ([7]; at 0.5 µM)?
A: The inhibition was -1.52% (inactive).

Q: What about the inhibition ([7]; measured here: inhibition with BGB combination, at 0.05 µM) of the same compound?
A: The inhibition was 2.55%.

Q: What about the inhibition ([7]; measured here: inhibition with cisplatin combination, at 0.05 µM) of the same compound?
A: Its inhibition is -7.12%.

Q: What about the inhibition ([8]; at 0.5 µM) of the same compound?
A: Its inhibition is 0.24% (inactive).

Q: What about the inhibition [8, 18] of the same compound?
A: Its inhibition is 7.58%.

Q: What about the inhibition [8, 19] of the same compound?
A: The inhibition was 0.815%.

Q: What about the inhibition ([9]; at 0.5 µM) of the same compound?
A: Its inhibition is 2.45% (inactive).

Q: What about the inhibition ([9]; measured here: BGB combination, at 0.5 µM) of the same compound?
A: The inhibition was 5.3%.

Q: And the inhibition ([9]; measured here: BGB combination, at 5 µM)?
A: The inhibition was -21.1%.

Q: What about the inhibition ([9]; measured here: cisplatin combination, at 0.5 µM) of the same compound?
A: Its inhibition is -2.44%.

Q: And the inhibition ([9]; measured here: cisplatin combination, at 5 µM)?
A: Its inhibition is -6.05%.

Q: What about the inhibition ([10]; BGB combination, concentration series, at 5 µM) of the same compound?
A: The inhibition was -2.5%.

Q: And the inhibition ([10]; at 0.5 µM)?
A: Its inhibition is -1.77% (inactive).

Q: What about the inhibition ([10]; cisplatin combination, concentration series, at 5 µM) of the same compound?
A: The inhibition was 4.97%.

Q: What about the inhibition [11] of the same compound?
A: Its inhibition is 1.74% (inactive).

Q: And the inhibition ([11]; measured here: combo with BGB IC20)?
A: Its inhibition is -0.854%.

Q: What about the inhibition ([11]; measured here: combo with cisplatin IC20) of the same compound?
A: The inhibition was 0.235%.

Q: What about the inhibition ([12]; at 0.5 µM) of the same compound?
A: The inhibition was -4.41% (inactive).

Q: And the inhibition ([12]; cisplatin combination, at 0.5 µM)?
A: The inhibition was -0.482%.

Q: And the inhibition ([12]; cisplatin combination, at 5 µM)?
A: Its inhibition is -111%.

Q: And the inhibition ([12]; measured here: BGB IC40 combination 0.05 uM, at 0.05 µM)?
A: Its inhibition is -19.7%.

Q: What about the inhibition ([12]; single agent, at 5 µM) of the same compound?
A: Its inhibition is 2.3%.

Q: And the inhibition ([13]; at 0.5 µM)?
A: Its inhibition is -17.7% (inactive).

Q: And the inhibition ([13]; cisplatin combo, at 5 µM)?
A: Its inhibition is 21.8%.

Q: And the inhibition ([13]; measured here: BGB IC40 combination, at 0.05 µM)?
A: The inhibition was -2.3%.

Q: What about the inhibition [13, 18] of the same compound?
A: Its inhibition is -18.7%.

Q: And the inhibition ([13]; single agent, at 5 µM)?
A: Its inhibition is 1.08%.

Q: And the inhibition ([14]; at 0.5 µM)?
A: The inhibition was 11.6% (inactive).

Q: What about the inhibition ([14]; measured here: with BGB IC20 combination, at 0.5 µM) of the same compound?
A: Its inhibition is -23.5%.

Q: What about the inhibition ([14]; measured here: with cisplatin IC20 combination, at 0.5 µM) of the same compound?
A: The inhibition was 28%.

Q: And the inhibition ([14]; single agent, at 0.05 µM)?
A: The inhibition was -4.12%.

Q: And the inhibition ([14]; single agent, at 5 µM)?
A: The inhibition was -7.26%.

Q: For `C=CC(=O)c1ccc2ccccc2c1`, which survival [15] is on record?
A: The survival was 46.4 (inactive).

Q: Which liver cell % of control [16] does the source give for `COc1ccc(OC)c2c(=S)c3ccccc3[nH]c12` here?
A: The liver cell % of control was 97.2%.

Q: And the parasite % of control [16]?
A: The parasite % of control was 125% (inactive).

Q: With `CCOC(=O)C12CC1/C(=N\O)c1ccccc1O2` (stereo not drawn) as the compound, how does the inhibition [2] read?
A: Its inhibition is 0% (inactive).

Q: What about the fluorescence ratio (interference) [3] of the same compound?
A: Its fluorescence ratio (interference) is 1 (inactive).

Q: With `CN(C)C(=O)n1nnnc1Cc1ccc(-c2ccccc2)cc1` as the compound, how does the inhibition [2] read?
A: The inhibition was -2% (inactive).

Q: And the fluorescence ratio (interference) [3]?
A: Its fluorescence ratio (interference) is 1 (inactive).

Q: Which inhibition [2] does the source give for `COc1cc2nc(N3CCCN(C)CC3)nc(NC3CCN(Cc4ccccc4)CC3)c2cc1OC` here?
A: The inhibition was 3% (inactive).

Q: What about the fluorescence ratio (interference) [3] of the same compound?
A: Its fluorescence ratio (interference) is 1 (inactive).

Q: What about the outcome [17] of the same compound?
A: The outcome was “inactive”.

Q: For `CS(=O)(=O)c1cccc(CNc2nc(Nc3ccc4c(c3)CCC(=O)N4)ncc2C(F)(F)F)c1`, which outcome [17] is on record?
A: Its outcome is “inactive”.

Q: Which results are given for `Cc1cccc(-c2[nH]ncc2-c2ccc3ncccc3n2)n1`?
A: liver cell % of control [16]: 102%; parasite % of control [16]: 87.4% (inactive); outcome [17]: inactive
